Consider 11 molecules from PubChem BioAssay (NCATS).

Inconclusive results are not listed. The source made the active and inactive calls. Calls come from the whole dose curve.

The assay is described as follows: qHTS for inhibitors of Rabies Virus screened against the NCATS CANVASS Library (AID 1347402). To be noted: Rabies virus infection cell assay; series mostly up to 45.9 µM.
As for `CO[C@@H]1[C@H](O)[C@@H](C)O[C@@H](OC[C@@H]2C(C)OC(=O)/C=C/[C@H](C)C(O[C@@H]3O[C@H](C)CC4(OC(=O)O[C@@H]4C)C3O)[C@@H](C)CC(C)C(=O)CC[C@H]3OC23)[C@@H]1OC` (stereo partly specified), the molecule was called inactive. On to `C=C1/C=C\C(CCC)=C\c2csc(n2)C(C)NC(=O)C[C@@]2(CC(=O)O)CCC(=C)[C@H](C1)S2` (stereo partly specified), for which the molecule was classed as inactive. `CCCCCCCCC[C@@H]1C[C@@H]2CC[C@H]3[C@@H](C(=O)OCCCCN=C(N)N)[C@@H](C)N=C(N1)N23`: the molecule was called inactive. As for `C=C1C[C@@]23C=CC(=O)[C@@](C)(CCC(=O)Nc4c(O)ccc(C(=O)O)c4O)C2C[C@@H]1CC3O` (stereo partly specified), the entry is “inactive”; as for `COc1ccc(-c2oc3cc(OC)cc(OC)c3c(=O)c2O)cc1`, “inactive”; as for `CCC(C)=C1OC(=O)[C@H](C)[C@H](O)[C@H](Cc2cccnc2)NC(=O)C(NC(=O)c2ncccc2O)C(C)OC1=O` (stereo partly specified), “inactive”. As for `C[C@@H]1C[C@H]2C[C@]3(CCCCN3C)[C@@H]3C[C@H]2[C@H](C1)N(C)C3`, the molecule was called inactive. In the case of `C=C1C[C@@]23C=CC(=O)[C@@](C)(CCC(=O)Nc4c(O)ccc(C(=O)O)c4O)C2C[C@@H]1C(O)C3` (stereo partly specified), the result was inactive. Consider `CC1=C(C)C(=O)OC(C(C)C2(O)CCC3C4C5OC5C5(O)CC=CC(=O)C5(C)C4CCC32C)C1` (stereo unspecified), for which the outcome was inactive.

Turning to `C[C@@]12CCC[C@@](C)(C(=O)O)[C@H]1CC[C@]13C[C@H]4C[C@H](O[C@@]4(C)C1)[C@H]32`, the outcome was inactive. Turning to `C=C1C[C@@]23C=CC(=O)[C@@](C)(CCC(=O)Nc4c(O)ccc(C(=O)O)c4O)C2C[C@@H]1CC3` (stereo partly specified), the outcome was inactive.
